Assay outcomes from PubChem BioAssay.
HP1b binding inh: blocks HP1-beta chromodomain binding to methylated histone tails | AID 540317 | Potency, µM (highest dose often 114 µM), inactives show at the top dose activity change, negative = inhibition, hits mostly inhibitors | 390,000 tested, 0.56% active | P83916 | AlphaScreen HP1-beta / biotin-H3K9me3 peptide binding; note: nearly all actives have a fitted effect of over 70% in size
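AlphaScreen: HP1-beta (50 nM) preformed 30 min with biotin-H3(1-18)K9me3 peptide (50 nM) in PBS pH 7.4, 0.01% Tween-20. Compound added for 30 min at RT, then streptavidin donor/nickel chelate acceptor beads (10 ug/mL) for 30 min.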
Sfp inh: inhibitors of Bacillus subtilis Sfp phosphopantetheinyl transferase; Potency, µM, inactives show largest response in the series, negative = inhibition, most hits filed as inhibitors; Biochemical Sfp PPTase activity, qHTS; 310,000 tested, 3.5% active;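 note: the enzyme is Sfp with the accession as filed and its product quenches rhodamine fluorescence; 0% = enzyme reaction without inhibitor and -100% = no enzyme wells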
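With Hepes-Na pH 7.6 buffer containing 10 mM MgCl2, Sfp (15 nM) modified BHQ-2-YbbR (12.5 uM) using rhodamine-CoA (5 uM). Two reads 30 minutes apart at 525/598 nm yielded each well's rate.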
BAZ2B inh: blocks human BAZ2B. Potency, µM (titrated, usually from 114 µM), inactives show top-dose activity change, negative = inhibition, hits mostly inhibitors. Q9UIF8. 360,000 tested, 4.4% active. AlphaScreen BAZ2B-H3K14Ac peptide displacement. AID 504333; note: % is set by controls: 0 for no effect and ±100 for the full control effect; nearly all actives have a fitted effect of over 60% in size
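Compounds, titrated to a top concentration of 110 uM, were incubated 30 min at room temperature with preformed BAZ2B/acetyl-K14 H3 peptide complex (50 nM each). Proximity signal was measured by AlphaScreen after 20 min with beads.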
G9a inh: blocks human histone lysine methyltransferase G9a. G9a H3K9 monomethylation, AlphaScreen, 2 h. Q96KQ7. 350,000 tested, 8.8% active. Potency, µM (highest dose often 102 µM), without a hit: at the highest dose activity, negative = inhibition, actives largely listed as inhibitors; note: % is set by controls: 0 for no effect and ±100 for the full control effect; nearly all actives have a fitted effect of over 75% in size
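Chemiluminescent proximity detection of H3K9 monomethylation, read after 10 min bead incubation in the dark. Reaction: 20 nM G9a, 500 nM biotin-H3K9 peptide, 20 uM SAM cofactor, 2 h, room temperature, following 15 min enzyme-compound preincubation.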
JMJD2A Tudor inh: blocks the human JMJD2A Tudor domain; O75164; Potency, µM (titrated, usually from 114 µM), for inactives: at the highest dose activity change, negative = inhibition, most hits filed as inhibitors; AlphaScreen JMJD2A-Tudor / H3K4me3 peptide binding; AID 504339; 390,000 tested, 4.4% active; note: % is set by controls: 0 for no effect and ±100 for the full control effect; nearly all actives have a fitted effect of over 50% in size
Target sequence (O75164 whole entry, looked up, the tested form may be a part): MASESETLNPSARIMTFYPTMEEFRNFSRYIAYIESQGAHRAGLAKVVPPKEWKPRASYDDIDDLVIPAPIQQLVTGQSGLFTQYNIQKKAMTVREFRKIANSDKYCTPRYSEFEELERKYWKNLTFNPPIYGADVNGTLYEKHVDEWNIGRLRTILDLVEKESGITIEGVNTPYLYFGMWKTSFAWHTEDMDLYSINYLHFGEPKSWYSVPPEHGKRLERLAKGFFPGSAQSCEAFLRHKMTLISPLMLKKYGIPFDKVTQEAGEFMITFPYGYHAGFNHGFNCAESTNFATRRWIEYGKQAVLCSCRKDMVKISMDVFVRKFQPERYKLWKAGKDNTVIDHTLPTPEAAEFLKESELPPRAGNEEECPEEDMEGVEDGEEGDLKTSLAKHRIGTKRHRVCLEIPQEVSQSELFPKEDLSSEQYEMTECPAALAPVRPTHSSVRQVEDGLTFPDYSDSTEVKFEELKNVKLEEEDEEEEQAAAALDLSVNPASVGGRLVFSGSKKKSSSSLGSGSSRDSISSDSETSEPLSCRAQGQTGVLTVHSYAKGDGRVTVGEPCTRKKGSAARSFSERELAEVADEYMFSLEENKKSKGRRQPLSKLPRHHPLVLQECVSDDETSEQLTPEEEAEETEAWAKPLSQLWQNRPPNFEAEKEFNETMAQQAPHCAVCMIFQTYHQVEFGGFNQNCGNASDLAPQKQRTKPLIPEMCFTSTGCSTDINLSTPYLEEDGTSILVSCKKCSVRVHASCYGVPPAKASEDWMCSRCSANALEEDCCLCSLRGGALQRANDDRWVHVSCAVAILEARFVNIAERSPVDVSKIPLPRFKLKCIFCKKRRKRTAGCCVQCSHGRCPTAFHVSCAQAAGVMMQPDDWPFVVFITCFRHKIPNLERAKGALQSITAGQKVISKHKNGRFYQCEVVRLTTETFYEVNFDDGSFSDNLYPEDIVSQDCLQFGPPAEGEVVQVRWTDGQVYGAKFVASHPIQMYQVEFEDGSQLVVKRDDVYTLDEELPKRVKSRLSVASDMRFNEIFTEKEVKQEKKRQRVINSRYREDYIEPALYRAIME
L3MBTL1 inh: blocks human L3MBTL1 | Q9Y468 | AlphaScreen L3MBTL1–H3K9me1 peptide binding | Potency, µM (titrated, usually from 57.1 µM), for inactives: top-dose activity, negative = inhibition, most hits filed as inhibitors | 230,000 tested, 0.66% active | AID 485360; note: % is set by controls: 0 for no effect and ±100 for the full control effect; nearly all actives have a fitted effect of over 60% in size
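L3MBTL1 50 nM + b-AHA-H3(1-15)K9me1 75 nM, 30 min RT; compound added, 30 min RT; streptavidin donor/Ni-chelate acceptor beads 10 ug/mL each final, 30 min RT dark; AlphaScreen read.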
* hit, by the source's call; ? = inconclusive; . = no result given; [ ] = dose if it differs, or a comment. Only some compounds are listed: those with a hit (about 12% of all), similar ones and a draw of the others. Calls come from the whole dose curve; as a rule, active = well fitted curve in the direction sought with a large enough effect; inconclusive = small, poorly fitted or top-dose-only effect, or another doubt; inactive = no such curve, though single readings can be large; an effect the other way counts as inactive or inconclusive. Potency is the fitted concentration of half-maximal effect.

SMILES	HP1b binding inh	Sfp inh	BAZ2B inh	G9a inh	JMJD2A Tudor inh	L3MBTL1 inh
COc1ccc2c(c1)N(C[C@H](C)CN(C)C)c1ccccc1S2	-16%	.	.	.	?	.
Cc1cc(C)c(C)c(S(=O)(=O)N2CCN(C(=O)CNC(=O)c3ccco3)CC2)c1C	25%	.	-13%	-3%[2.33 µM]	-1%	-8%
CCc1cccc(C)c1NC(=O)CSc1nc(C)cc(C)c1C(=O)Nc1ccccc1	16%	.	0%	-7%[59 µM]	-19%	.
Cc1cc(N=Nc2ccccc2)c(NCC(O)C(O)C(O)CO)cc1C (stereo unspecified)	?	-14%	16µM*	20µM*	45µM*	.
CN1CC(=O)N(CC(=O)N2N=C(c3ccc(Cl)cc3)CC2c2ccco2)C1=O (stereo unspecified)	44%	20µM*	.	?	-7%	.
COCCN=C1NC(=O)C(CC(=O)Nc2cccc(Cl)c2C)S1 (stereo unspecified)	28%	-9%	2%	50µM*	-12%	26%
COc1ccc(-n2cc(-c3ccc(Cl)cc3)[nH]c2=S)cc1	47%	2%	-2%	.	0%	-4%
COc1ccc(/C=N/NC(=O)c2nnn(-c3nonc3N)c2-c2cccc(OC)c2)cc1	34%	12%	-26%	21%	-30%	.
CCCc1cc(C(=O)NNC(=S)Nc2cccc(C)c2)cs1	?	9%	-24%	8.9µM*	-25%	-10%
CCN(CC)S(=O)(=O)c1ccc(-n2cnnn2)c(C)c1	30%	13%	1%	23%	2%	.
Cc1oc2ccc(O)c(CN3CCCCCC3)c2c1C(=O)Nc1cccc(C(F)(F)F)c1	-4%	.	?	-26%[59 µM]	-28%	.
NC(=NCCC[C@H](N)C(=O)O)NO	.	.	.	33%[12.7 µM]	.	.
COc1cccc(NS(=O)(=O)c2ccc3c(c2)CCN3C(C)=O)c1	28%	3%	-1%	46%	-5%	.
Cc1ccc(C)c(OCC(=O)Nc2cc(C(=O)O)cc(C(=O)O)c2)c1	1%	-21%	-7%	45µM*	-23%	-2%
COc1ccc(OC)c(-c2ccc(C(=O)O)o2)c1	.	-12%	.	?	.	.
Brc1ccc(CSc2nccn2-c2ccccc2)cc1	?	-5%	40µM*	45µM*	56µM*	?
CCOc1ccc(-c2nonc2NC(=O)c2oc3cc(C)c(C)cc3c2C)cc1OCC	26%	.	2%	12%[59 µM]	-10%	.
Cc1cc2c(nc1C)CCCN2C[C@@H](O)CN1CCN(C)CC1	.	-10%	.	.	.	.
Cn1cc(C(=O)c2ccccc2)cc1-c1nc2ccccc2n1C	-7%	-3%	-39%	50µM*	-34%	-2%
Cc1ccnc(NC(c2cccc(O)c2)c2ccc3ccc(C)nc3c2O)c1 (stereo unspecified)	-25%	.	?	11µM*	?	.
S=c1[nH]nc(-c2cc(-c3ccccc3)n[nH]2)n1/N=C/C=C/c1ccccc1	20%	-2%	-27%	8.9µM*	?	-16%
